These results are taken from PubChem BioAssay (EPA / NIEHS).

The term AC50 denotes the midpoint of the concentration-response curve, whichever way the signal moves.

Results filed as inconclusive are left out. Active and inactive are the calls of the source. Rule for the calls: active = hit-call score of the fitted dose curve at least 0.9, where 1 is the maximum; inconclusive = response in the unintended direction; inactive = score below 0.9.

human Protein Tyrosine Phosphatase Non-receptor Type 9 (PTPN9), PTPN9 (gene 5780), sequence (P43378 whole entry, looked up): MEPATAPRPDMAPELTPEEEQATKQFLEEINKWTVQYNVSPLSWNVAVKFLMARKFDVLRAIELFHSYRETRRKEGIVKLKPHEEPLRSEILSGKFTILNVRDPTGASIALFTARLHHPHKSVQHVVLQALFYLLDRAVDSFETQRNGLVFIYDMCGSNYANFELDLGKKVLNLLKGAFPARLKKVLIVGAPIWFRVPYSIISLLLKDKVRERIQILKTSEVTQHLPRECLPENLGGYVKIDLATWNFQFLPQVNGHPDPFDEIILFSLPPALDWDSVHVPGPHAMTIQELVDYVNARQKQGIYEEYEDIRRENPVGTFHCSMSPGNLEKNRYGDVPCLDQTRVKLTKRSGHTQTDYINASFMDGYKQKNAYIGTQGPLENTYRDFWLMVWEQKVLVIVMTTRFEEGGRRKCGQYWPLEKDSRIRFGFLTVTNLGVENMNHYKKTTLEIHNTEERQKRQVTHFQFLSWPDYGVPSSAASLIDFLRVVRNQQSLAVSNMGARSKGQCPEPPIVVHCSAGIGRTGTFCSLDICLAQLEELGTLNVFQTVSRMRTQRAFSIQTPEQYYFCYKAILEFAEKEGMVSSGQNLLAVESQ
human Protein Tyrosine Phosphatase Non-receptor Type 6 (PTPN6), PTPN6 (gene 5777), sequence (P29350 whole entry, looked up): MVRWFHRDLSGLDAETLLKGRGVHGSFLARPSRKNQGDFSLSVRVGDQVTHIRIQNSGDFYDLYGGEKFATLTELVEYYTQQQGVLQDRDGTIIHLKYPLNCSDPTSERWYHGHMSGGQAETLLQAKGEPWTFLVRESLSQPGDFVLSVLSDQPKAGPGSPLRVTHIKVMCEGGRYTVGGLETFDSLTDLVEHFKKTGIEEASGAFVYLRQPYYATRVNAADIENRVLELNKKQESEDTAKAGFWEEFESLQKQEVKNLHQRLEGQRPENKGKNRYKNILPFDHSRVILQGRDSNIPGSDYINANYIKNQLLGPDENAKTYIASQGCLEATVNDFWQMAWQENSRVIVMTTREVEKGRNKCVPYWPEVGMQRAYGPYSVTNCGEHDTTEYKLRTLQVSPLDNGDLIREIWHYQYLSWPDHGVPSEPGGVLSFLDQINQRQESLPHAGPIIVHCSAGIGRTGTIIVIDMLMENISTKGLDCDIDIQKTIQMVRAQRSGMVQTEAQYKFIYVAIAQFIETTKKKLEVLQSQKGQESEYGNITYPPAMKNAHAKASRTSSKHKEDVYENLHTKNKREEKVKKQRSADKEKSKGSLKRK
human Protein Phosphatase, Mg2+/Mn2+ Dependent 1A (PPM1A), PPM1A (gene 5494), sequence (P35813 whole entry, looked up): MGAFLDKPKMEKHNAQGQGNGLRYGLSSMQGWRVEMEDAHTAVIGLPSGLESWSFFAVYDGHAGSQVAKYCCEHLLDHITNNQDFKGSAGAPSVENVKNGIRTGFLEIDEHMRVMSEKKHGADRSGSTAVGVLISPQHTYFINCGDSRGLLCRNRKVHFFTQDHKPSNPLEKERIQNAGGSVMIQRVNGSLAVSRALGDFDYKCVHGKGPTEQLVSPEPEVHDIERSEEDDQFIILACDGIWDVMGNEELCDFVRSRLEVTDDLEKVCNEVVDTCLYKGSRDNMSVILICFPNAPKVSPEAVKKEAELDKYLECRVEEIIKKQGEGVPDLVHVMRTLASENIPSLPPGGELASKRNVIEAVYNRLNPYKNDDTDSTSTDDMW
human Phosphodiesterase 10 (PDE10), PDE10A (gene 10846), sequence (Q9Y233 whole entry, looked up): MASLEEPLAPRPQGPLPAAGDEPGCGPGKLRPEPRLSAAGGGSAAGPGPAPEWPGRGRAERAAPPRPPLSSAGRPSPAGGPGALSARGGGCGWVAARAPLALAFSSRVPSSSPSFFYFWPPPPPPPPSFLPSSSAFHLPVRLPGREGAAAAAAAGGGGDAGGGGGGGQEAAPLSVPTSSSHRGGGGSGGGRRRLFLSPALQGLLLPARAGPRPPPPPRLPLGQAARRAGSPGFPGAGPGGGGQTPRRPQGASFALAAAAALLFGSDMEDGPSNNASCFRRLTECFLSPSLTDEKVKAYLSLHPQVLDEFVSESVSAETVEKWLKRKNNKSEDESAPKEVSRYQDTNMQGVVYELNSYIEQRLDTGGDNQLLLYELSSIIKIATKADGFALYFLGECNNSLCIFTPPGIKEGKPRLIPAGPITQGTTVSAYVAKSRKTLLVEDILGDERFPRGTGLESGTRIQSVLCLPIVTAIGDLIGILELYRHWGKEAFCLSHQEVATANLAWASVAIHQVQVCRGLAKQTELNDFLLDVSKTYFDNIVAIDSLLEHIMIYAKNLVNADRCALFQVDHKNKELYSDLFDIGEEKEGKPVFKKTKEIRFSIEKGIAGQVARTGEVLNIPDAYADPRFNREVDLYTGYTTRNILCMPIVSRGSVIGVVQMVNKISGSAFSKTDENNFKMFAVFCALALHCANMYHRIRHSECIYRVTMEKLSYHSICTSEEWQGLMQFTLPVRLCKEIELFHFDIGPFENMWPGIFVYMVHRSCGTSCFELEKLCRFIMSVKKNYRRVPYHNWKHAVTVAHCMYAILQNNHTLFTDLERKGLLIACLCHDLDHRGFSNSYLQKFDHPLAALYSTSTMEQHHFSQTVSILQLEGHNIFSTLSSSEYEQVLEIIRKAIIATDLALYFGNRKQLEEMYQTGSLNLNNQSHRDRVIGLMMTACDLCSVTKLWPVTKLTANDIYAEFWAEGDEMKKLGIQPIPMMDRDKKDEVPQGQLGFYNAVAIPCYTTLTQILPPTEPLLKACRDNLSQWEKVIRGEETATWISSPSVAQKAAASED

For the first assay, the target named is human Phosphodiesterase 5 (PDE5), PDE5A (gene 8654) (UniProt O76074). The assay can be described thus: NVS_ENZ_hPDE5: NovaScreen (NVS) Enzymatic Assay for human Phosphodiesterase 5 (PDE5) (AID 2283194). The method in brief: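 Screening began in duplicate at 25 uM, with actives taken into concentration-response. Enzyme activity of recombinant PDE5 toward its substrate was measured at 1 h by fluorescence mobility-shift detection, relative to DMSO controls.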
With `CCCCCCc1ccc(O)cc1O`, the outcome was inactive. On to `CC(C)=CCCC(C)CCO` (centres undefined), for which the molecule was classed as inactive.

For `Cn1c(=O)cc(Oc2ccc(F)cc2F)c2cnc(NCC(C)(C)O)nc21`, the AC50 was 12.4 µM (active). Consider `Cn1c(=O)c2c(ncn2C)n(C)c1=O`, for which the molecule was classed as inactive. Still for that read-out and setting: in the case of `Nc1nc2ncc(CNc3ccc(C(=O)N[C@@H](CCC(=O)O)C(=O)O)cc3)nc2c(=O)[nH]1` it was “inactive”.

Another assay has as its target human Phosphodiesterase 10 (PDE10), PDE10A (gene 10846) (UniProt Q9Y233). The assay can be described thus: NVS_ENZ_hPDE10: NovaScreen (NVS) Enzymatic Assay for human Phosphodiesterase 10 (PDE10) (AID 2283195). The method in brief: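 Fluorescence readout after mobility-shift separation of substrate and product, 1 h reaction with recombinant human enzyme. Single-concentration duplicates at 25 uM, then concentration-response up to 50 uM for chemicals reaching threshold; DMSO baseline.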
On to `CC[C@H]1CC[C@H](NCc2cc3c(cc2OC)[C@H]2C[C@H]2C(=O)N3C)[C@H](c2ccccc2)N1`, for which the result was inactive.

For `Cn1c(=O)cc(Oc2ccc(F)cc2F)c2cnc(NCC(C)(C)O)nc21`, the AC50 is 8.25 µM (active). The same measure, in the same setting: in the case of `Cn1c(=O)c2c(ncn2C)n(C)c1=O` it was 25 µM (active). Take `Nc1nc2ncc(CNc3ccc(C(=O)N[C@@H](CCC(=O)O)C(=O)O)cc3)nc2c(=O)[nH]1`: the molecule was called inactive. As to `COc1cccc(-c2ccc(/C=C\CN3CCCCCC3)cc2Cl)c1`, the AC50 was 22.6 µM (active).

The next assay has as its target human Protein Phosphatase, Mg2+/Mn2+ Dependent 1A (PPM1A), PPM1A (gene 5494) (UniProt P35813). Put plainly: NVS_ENZ_hPPM1A: NovaScreen (NVS) Enzymatic Assay for human Protein Phosphatase, Mg2+/Mn2+ Dependent 1A (PPM1A) (AID 2283198). The method in brief:
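Primary screen in duplicate at 25 uM, with actives then titrated to a maximum of 50 uM. Recombinant PPM1A dephosphorylation of fluorescent substrate measured at 1 h, with substrate and product separated by mobility shift; inhibition fitted against DMSO.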
As for `CC(C)(O)c1coc(S(=O)(=O)NC(=O)Nc2c3c(cc4c2CCC4)CCC3)c1`, the molecule was classed as inactive. Turning to `O=c1[nH]c2ccc(S(=O)CCN3CCC(Cc4ccc(F)cc4)CC3)cc2o1` (centres undefined), the outcome was inactive.

For `CCN(C(=O)c1cc(C)cc(OC[C@H](C)Nc2ccncc2)c1)C(C)C`, the molecule was classed as inactive. Turning to `Cc1ccc(C)c(O)c1`, the call was inactive.

The target in the next assay is Serine/threonine-protein phosphatase PP1-alpha catalytic subunit (Homo sapiens) (UniProt P62136). Put plainly: NVS_ENZ_hPPP1CA: NovaScreen (NVS) Enzymatic Assay for human Protein Phosphatase 1 Aatalytic subunit Alpha (PPP1CA) (AID 2283200). An outline of the steps: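 Chemicals were first screened in duplicate at 25 uM, and those passing threshold (e.g. 30% inhibition) were run as concentration series to 50 uM. Cell-free recombinant protein, 1.33 h read, fluorescent substrate/product mobility-shift detection, normalised to DMSO.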
Serine/threonine-protein phosphatase PP1-alpha catalytic subunit (Homo sapiens), sequence (P62136 whole entry, looked up): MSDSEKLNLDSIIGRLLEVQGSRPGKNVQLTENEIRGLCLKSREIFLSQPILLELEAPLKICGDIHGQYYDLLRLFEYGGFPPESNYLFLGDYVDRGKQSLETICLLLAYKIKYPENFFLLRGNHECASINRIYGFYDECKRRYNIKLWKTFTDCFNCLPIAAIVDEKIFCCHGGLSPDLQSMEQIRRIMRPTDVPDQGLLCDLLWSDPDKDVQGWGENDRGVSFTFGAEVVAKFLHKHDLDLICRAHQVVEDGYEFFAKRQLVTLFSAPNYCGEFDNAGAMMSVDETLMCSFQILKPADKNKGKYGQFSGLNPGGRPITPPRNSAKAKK
`O=c1n(CC2CO2)c(=O)n(CC2CO2)c(=O)n1CC1CO1` (centres undefined): the outcome was inactive. On to `CCCCCCc1ccc(O)cc1O`, for which the molecule was called inactive. Take `Nc1nc2ncc(CNc3ccc(C(=O)N[C@@H](CCC(=O)O)C(=O)O)cc3)nc2c(=O)[nH]1`: the AC50 is 8.97 µM (active).

Another assay addresses human Protein Tyrosine Phosphatase Non-receptor Type 9 (PTPN9), PTPN9 (gene 5780) (UniProt P43378). The assay can be described thus: NVS_ENZ_hPTPN9: NovaScreen (NVS) Enzymatic Assay for human Protein Tyrosine Phosphatase Non-receptor Type 9 (PTPN9) (AID 2283209). An outline of the steps:
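Sf9-expressed enzyme in a cell-free assay, fluorescence read 1.33 h after dosing with mobility-shift separation of substrate and product. Tested at 25 uM in duplicate, then up to 50 uM; signal loss versus DMSO.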
Regarding `O=c1n(CC2CO2)c(=O)n(CC2CO2)c(=O)n1CC1CO1` (centres undefined), the outcome was inactive. Same read-out and setting: next, `CC(C)=CCC/C(C)=C/CO`: “inactive”; `O=C1OC(=O)C2C3C=CC(C3)C12` (centres undefined): “inactive”.

Another assay concerns the target human Protein Tyrosine Phosphatase Non-receptor Type 6 (PTPN6), PTPN6 (gene 5777) (UniProt P29350). The assay can be described thus: NVS_ENZ_hPTPN6: NovaScreen (NVS) Enzymatic Assay for human Protein Tyrosine Phosphatase Non-receptor Type 6 (PTPN6) (AID 2283210). The method in brief: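 Recombinant human PTPN6 from SF9 cells, enzyme activity followed by fluorescence after mobility-shift separation of substrate and product at 1.33 h. Chemicals first tested at a single 25 uM in duplicate, then confirmed across concentration series; loss of signal relative to DMSO.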
Consider `O=C1CCCCCN1`, for which the result was inactive. Same read-out and setting: next, `O=c1n(CC2CO2)c(=O)n(CC2CO2)c(=O)n1CC1CO1` (centres undefined): “inactive”; `CC(C)CCCCCCCOC(=O)CCCCC(=O)OCCCCCCCC(C)C`: “inactive”; `O=C1OC(=O)C2C3C=CC(C3)C12` (centres undefined): “inactive”.
